ERa SRC1 inh: ERα–SRC-1 coactivator interaction inhibitors, primary screen, biochemical, TR-FRET, ERα LBD, estradiol-bound; Estrogen receptor (Homo sapiens), P03372; TR-FRET ER-alpha LBD / SRC-1 peptide; inhibition, % at 25.6 µM; 1.7% of 86,000 active; AID 629, 2007; in the data active = inhibition above about 50%
Smad3 inh: Smad3/FoxH1 peptide binding inhibitors, primary screen, biochemical, TR-FRET. inhibition, % at 25 µM. 0.29% of 88,000 active. TR-FRET Smad3/Dy647-FoxH1 peptide binding, europium anti-His. Mothers against decapentaplegic homolog 3 (Homo sapiens), P84022;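 active = compounds that reduce the energy-transfer binding signal between the protein and its labelled peptide by more than half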
FAK inh: FAK kinase inhibitors, primary screen, biochemical; Focal adhesion kinase 1 (Homo sapiens), Q05397; biochemical FAK kinase activity assay; inhibition, %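 (tested at 7 µM)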; 0.84% of 97,000 active; AID 727, 2007; in the data active = inhibition above about 19%
Target sequence (Q05397 whole entry, looked up): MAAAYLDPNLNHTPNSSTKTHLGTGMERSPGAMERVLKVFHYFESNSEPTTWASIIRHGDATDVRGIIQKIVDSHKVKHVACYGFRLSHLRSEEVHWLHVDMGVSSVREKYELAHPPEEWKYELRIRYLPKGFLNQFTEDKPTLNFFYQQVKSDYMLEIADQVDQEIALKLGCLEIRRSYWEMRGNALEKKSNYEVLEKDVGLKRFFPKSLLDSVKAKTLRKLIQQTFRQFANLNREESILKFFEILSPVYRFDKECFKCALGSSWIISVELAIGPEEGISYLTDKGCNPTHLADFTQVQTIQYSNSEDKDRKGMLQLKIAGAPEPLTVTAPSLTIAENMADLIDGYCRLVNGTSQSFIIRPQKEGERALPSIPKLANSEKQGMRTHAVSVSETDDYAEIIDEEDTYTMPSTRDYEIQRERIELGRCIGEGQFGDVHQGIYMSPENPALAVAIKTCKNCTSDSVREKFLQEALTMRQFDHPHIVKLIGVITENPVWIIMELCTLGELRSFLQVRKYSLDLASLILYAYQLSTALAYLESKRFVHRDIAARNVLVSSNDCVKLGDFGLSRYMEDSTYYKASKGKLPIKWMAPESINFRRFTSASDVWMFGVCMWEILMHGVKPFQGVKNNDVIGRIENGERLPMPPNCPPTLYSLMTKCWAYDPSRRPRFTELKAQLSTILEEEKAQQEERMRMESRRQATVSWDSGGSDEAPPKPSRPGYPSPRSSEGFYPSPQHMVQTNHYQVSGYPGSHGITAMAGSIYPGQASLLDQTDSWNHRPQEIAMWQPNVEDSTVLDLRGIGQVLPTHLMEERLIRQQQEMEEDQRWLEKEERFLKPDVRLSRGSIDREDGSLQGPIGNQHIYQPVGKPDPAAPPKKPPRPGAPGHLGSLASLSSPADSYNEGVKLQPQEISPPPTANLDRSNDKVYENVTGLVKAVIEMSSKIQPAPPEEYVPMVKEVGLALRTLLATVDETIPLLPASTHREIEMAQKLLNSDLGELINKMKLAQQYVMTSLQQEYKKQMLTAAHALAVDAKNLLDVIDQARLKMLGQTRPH
ERb SRC1 inh: inhibitors of ERβ-SRC1 coactivator interaction, primary screen, biochemical, TR-FRET, ERβ LBD, SRC-1 peptide. Estrogen receptor beta (Homo sapiens), Q92731. TR-FRET ER-beta LBD / SRC1-Cy5 peptide binding; receptor agonist-loaded with 1 µM estradiol. inhibition, % at 25.6 µM. 1.3% of 86,000 active. AID 633, 2007;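 active = compounds whose percent inhibition of the receptor-coactivator binding signal exceeds about 50% in the single-dose screen, limit read from the data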
ERa SRC1 pot: enhancers of ERα–SRC-1 coactivator binding, primary screen, biochemical, TR-FRET, ERα LBD, low estradiol | Estrogen receptor (Homo sapiens), P03372 | TR-FRET ERalpha-LBD/SRC-Cy5 coactivator binding, 2 h; 100 = basal binding, no effect | coactivator binding (% of control), % at 25.6 µM | 1.3% of 86,000 active | AID 639, 2007; in the data active = activity above about 200%;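 note: binding measured in presence of low estradiol as agonist stimulus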
Numbers stand for hits; i = inactive; nt = not tested or not shown; [ ] = another dose, or the depositor's remark. Only some compounds are listed: those with a hit (about 3.3% of all), similar ones and a draw of the others.

SMILES	ERa SRC1 inh	Smad3 inh	FAK inh	ERb SRC1 inh	ERa SRC1 pot
CCCCc1cc2c(c(NC(C)=O)n1)c(=O)oc1ccccc12	i	i	i	i	270[fluorescence artefact?]
c1ccc2c(c1)nnn2CN1CCOCC1	nt	i	nt	nt	nt
CCN1CCc2nc(NC(=O)c3ccc4c(c3)OCCO4)sc2C1	51[fluorescence artefact?]	i	i	i	i
Cc1cc(N2CCN(C(=O)c3ccco3)CC2)n2nc(C)c(-c3ccccc3)c2n1	i	i	i	i	220
CCN(CC)S(=O)(=O)c1ccc(C(=O)NCc2ccc3c(c2)cc(C)n3C)cc1	i	i	i	i	i
O=c1[nH]c(=O)n(Cc2ccco2)c2c1C(C(F)(F)F)(C(F)(F)F)N=C(CCC1CCCCC1)N2	i	i	i	i	i
O=C(O)c1ccccc1C(=O)NCc1ccccc1	i	i	i	i	i
Clc1cccc(-c2nn3c(-c4cccc(Cl)c4)nnc3s2)c1	i	i	nt	i	296
COc1ccc(NC(=O)c2cc(-c3ccc(C)o3)nc3ccccc23)cc1OC	79[fluorescence artefact?]	i	i	68[fluorescence artefact?]	i
COC(=O)CC[C@@H](C)[C@H]1CC[C@H]2[C@@H]3CC[C@H]4C[C@@H]5CC[C@@]4(C)[C@]3(O5)[C@H](Br)[C@@H](Br)[C@]12C	nt	i	nt	nt	nt
CCCc1nc2n[nH]c(N)c2c2c1COC(C)(C)C2	i	i	i	i	i
CCOC(=O)C1=C(c2ccccc2)O/C(=C(/C#N)C(F)(F)F)S1	i	i	i	i	i
CCN(CC)S(=O)(=O)c1cccc(-c2nnc(SCCCC(=O)c3ccc(F)cc3)o2)c1	i	i	i	i	578[fluorescence artefact?]
COC(=O)c1cc(OC)c(OC)cc1NC(=O)c1ccc(Br)o1	57	i	i	i	i
Cc1cc(NC(=O)Cn2c(C)nc3ccccc3c2=O)ccc1Br	i	i	i	i	265
CCOC(=O)C1=C(N)n2c(s/c(=C\c3cccnc3)c2=O)=C(C(=O)OC)C1c1cccnc1 (stereo not given)	72[fluorescence artefact?]	i	i	i	266[fluorescence artefact?]
Cc1ccc(C(=O)NC2CCSC2=O)cc1 (stereo not given)	i	53.8[fluorescence artefact?]	i	i	i
O=S(=O)(N1CCCCC1)N1CCN(CC(O)COc2ccc3cc(Br)ccc3c2)CC1 (stereo not given)	i	i	i	i	253
O=C(O)c1cc(=O)[nH]c(SCc2ccccc2)n1	nt	i	nt	nt	nt
CCn1c2ccccc2c2nnc(SCc3ccccc3)nc21	56[fluorescence artefact?]	i	nt	i	i
CCN1CCc2nc(NC(=O)Cc3ccc4c(c3)OCCO4)sc2C1	54	i	i	i	i
COc1ccc2ccc3c(c2c1)N=CC1(O3)N(C)c2ccccc2C1(C)C (stereo not given)	i	i	i	i	i
Oc1cc(O)c2c(c1)O[C@H](c1ccc(O)c(O)c1)[C@@H](O)[C@@H]2c1c(O)cc(O)c2c1O[C@@H](c1ccc(O)c(O)c1)[C@H](O)C2	nt	i	nt	nt	nt
CCN(CC(=O)NC1CCCCCC1)S(=O)(=O)c1ccccc1	i	i	i	i	i
Cc1ccc(OCc2ccoc2C(=O)O)cc1C	62	i	i	66	i
SMILES	ERa SRC1 inh	Smad3 inh	FAK inh	ERb SRC1 inh	ERa SRC1 pot
COc1ccc(-c2nnc3ccc(SCC(=O)N4CCN(c5ccccc5)CC4)nn23)cc1	i	i	nt	i	i
CCCC(=Nc1ccc(N)cc1)C1=C(O)C(C(=O)OC)C(C)(C)CC1=O (stereo not given)	i	i	i	66[fluorescence artefact?]	i
O=C(O)C(O)c1ccco1 (stereo not given)	54	i	nt	58[fluorescence artefact?]	i
Cc1c(Cl)c(S(N)(=O)=O)cc(S(N)(=O)=O)c1NC(=O)c1ccc(Cl)cc1	nt	i	nt	nt	nt
CCn1c2ccccc2c2nnc(SCC(=O)Nc3cc(C)on3)nc21	i	i	i	i	i
O=C(CSc1nnc(-c2ccccc2O)o1)N1CCc2ccccc2C1	i	i	i	i	239[fluorescence artefact?]
Cc1ccccc1-c1nc(CS(=O)(=O)CC(=O)Nc2cc(F)ccc2F)c(C)o1	i	i	nt	i	743[fluorescence artefact?]
COCC(=O)Nc1ccccc1C(=O)Nc1ccc(OC)cc1	i	i	i	i	i
COc1ccc2cc(C(=O)CCC(=O)O)ccc2c1	nt	i	nt	nt	nt
Cc1ccc2c(c1)N(CC(=O)NC1CCCc3ccccc31)C(=O)CO2 (stereo not given)	67	i	i	i	i
O=C(CCc1ccccc1)Nc1ccc(N2CCOCC2)cc1	i	i	nt	59	i
CCN1C(=O)C(O)(CC(=O)c2ccc3c(c2)OCCO3)c2ccccc21 (stereo not given)	i	i	i	i	i
[O-][n+]1c(CN2CCCCC2)nc2cccc3c2c1-c1ccccc1-3	nt	i	nt	nt	nt
COc1ccc(S(=O)(=O)Nc2ccc(O)c(Sc3ncn[nH]3)c2)cc1	i	i	i	i	i
Nc1c(C(=O)NCc2ccco2)sc2nc3c(cc12)C(=O)CCC3	82[fluorescence artefact?]	i	i	85[fluorescence artefact?]	i
CC(=O)Nc1ccc(NC(=O)C2CCCN(c3ncccn3)C2)cc1 (stereo not given)	i	i	i	i	i
Cc1ccc(-n2c(C)nc3oc4ccccc4c(=O)c3c2=O)cc1	91[fluorescence artefact?]	i	i	94[fluorescence artefact?]	i
Cn1c(Cn2nnc(-c3ccccc3)n2)nnc1SCc1ccccc1Cl	i	i	i	i	i
Cc1ccc2oc(=O)c3cc(C(=O)NCc4ccco4)sc3c2c1	67[fluorescence artefact?]	i	i	54[fluorescence artefact?]	i
CN(C)S(=O)(=O)c1ccc(C(=O)OCn2nnc3ccccc3c2=O)cc1	i	i	i	i	i
Cc1ccc(C(=O)Nc2nc3ccccc3n2CCN2CCCC2)cc1	i	i	i	i	284[fluorescence artefact?]
CCc1ccc(-c2nc(C(N)=O)c3[nH]c(=O)n(-c4ccccc4OC)c3n2)cc1	i	i	i	i	300[fluorescence artefact?]
C[C@@H]1CCCC(CC(=O)O)(CC(=O)O)C1	nt	i	nt	nt	nt
CCN=C(N)CSS(=O)(=O)O	nt	i	nt	nt	nt
CCOC(=O)c1cccc(NS(=O)(=O)c2ccc(NC(C)=O)cc2)c1	i	i	i	i	i
SMILES	ERa SRC1 inh	Smad3 inh	FAK inh	ERb SRC1 inh	ERa SRC1 pot
CC1(C)Cc2ccccc2-c2nnc(SCC(=O)Nc3nc4ccccc4s3)n21	56[fluorescence artefact?]	i	i	i	i
CCN(CC)CCc1c(C)[nH]c(C(=O)OCc2ccccc2)c1C	96[fluorescence artefact?]	i	i	93[fluorescence artefact?]	i
COc1nnc(-c2ccc(C)c(S(=O)(=O)NCCO)c2)c2ccccc12	58	i	i	64[fluorescence artefact?]	i
CCOC(=O)c1c(NC(=O)CSc2nnc(-c3cccnc3)o2)sc(C(C)=O)c1C	i	i	i	i	204[fluorescence artefact?]
CCOC(=O)N1CCN(S(=O)(=O)c2ccc(C(=O)Nc3nc4ccccc4s3)cc2)CC1	i	i	i	i	280[fluorescence artefact?]
O=C(O)c1cc2ccccc2c(S(=O)(=O)O)c1O	nt	i	nt	nt	nt
Nc1ccc(N(S(=O)(=O)c2ccccc2)S(=O)(=O)c2ccccc2)c(Cl)c1	nt	87	nt	nt	nt
Cc1ccc(-c2noc(CCC(=O)NCC3CCCO3)n2)cc1 (stereo not given)	i	i	i	i	i

Assay outcomes deposited in PubChem by several laboratories.
